# Compound activity from PubChem BioAssay.
# In the library only some 1.4% were active in any assay of this set; here they are far more common.
# DUSP3 inh: blocks human VHR1 dual specificity phosphatase | recombinant VHR phosphatase, pNPP absorbance | inhibition, % at 13.3 µM | 290,000 compounds, 0.52% hits; in the data active means inhibition above about 50%
# Target sequence (P51452 whole entry, looked up): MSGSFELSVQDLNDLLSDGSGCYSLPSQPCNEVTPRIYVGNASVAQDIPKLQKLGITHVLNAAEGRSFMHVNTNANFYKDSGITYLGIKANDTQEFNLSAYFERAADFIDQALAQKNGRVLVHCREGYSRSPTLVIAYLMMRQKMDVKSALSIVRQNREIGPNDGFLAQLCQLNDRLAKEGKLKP
# SARS 3CLpro inh: SARS-CoV 3CLpro protease inhibition. P0C6X7. inhibition, % at 6 µM. 290,000 compounds, 0.14% hits. recombinant SARS-CoV 3CLpro, quenched FRET peptide cleavage; in the data active means inhibition above about 12%
# PrPC surface inh: cell surface PrPC inhibition, primary TR-FRET screen. P04156. TR-FRET read-out. inhibition, % at 13.8 µM. 370,000 compounds, 0.43% hits; in the data active means inhibition above about 24%; further: 0% = median of the test wells and 100% = reference compound wells
# Sa RN4220 lethal: kills Staphylococcus aureus RN4220; inhibition, % (test concentration not listed); 330,000 compounds, 0.33% hits; S. aureus RN4220 growth, OD600, 16 h; AID 1259311; in the data active means inhibition above about 85%;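 further: plate controls were untreated cells for no effect and reference antibiotic for full effect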
# BJeLR viability: kills HRASV12-expressing BJeLR cells. BJeLR (HRASV12) viability, CellTiter-Glo ATP luminescence, 48 h. inhibition, % (test concentration not listed). 300,000 compounds, 0.17% hits; in the data active means inhibition above about 50%
# ugtP null kill: kills S. aureus RN4220 lacking UgtP. S. aureus RN4220 ugtP deletion, OD600 growth, 16 h. growth inhibition, % (test concentration not listed). 330,000 compounds, 0.54% hits; in the data active means growth inhibition above about 68%;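 further: plate controls were untreated wells for no effect and antibiotic for full effect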
# The depositor's hits bear a star; / = no result shown.
SMILES,DUSP3 inh,SARS 3CLpro inh,PrPC surface inh,Sa RN4220 lethal,BJeLR viability,ugtP null kill
O=C1CCC(C(=O)N2CCCC(C(=O)c3ccc4ccccc4c3)C2)=NN1 (centres undefined),50*,-6,-1,0,-3,-1
O=C(O)CCN1C(=O)/C(=C/c2ccc(-c3nc4ccccc4s3)o2)SC1=S,-4,5,-2,99*,-1,1
C=CCN1CCc2c(cc(O)c(O)c2Br)C(c2ccccc2)C1 (centres undefined),/,/,/,5,/,-8
NCCCCC1CNC(=O)C(=O)N1CCc1cccc2ccccc12 (centres undefined),/,/,/,7,/,1
CCC1CCCCN1Cc1c(O)ccc2c(=O)c(-c3ccccc3OC)coc12 (centres undefined),/,/,-2,2,-5,1
CCn1cc(C(=O)NNC(=O)c2ccc(Cl)cc2)c(=O)c2ccc(C)nc21,52*,0,/,7,-4,3
O=C(CCl)Nc1cccc2ncccc12,26,3,-2,3,7,-1
COc1ccc(/C=C/C(=O)c2c(O)cc(C)oc2=O)c(OC)c1,19,3,-4,-16,8,100*
O=C1CN(C(=O)CNCc2ccccc2)c2ccccc2N1,52*,0,-4,2,-9,0
COc1ccc(C(=O)NC(=S)Nc2ccc(CN3CCOCC3)cc2)cc1OC,31,-1,6,2,-10,42
COc1cc(Cc2cnc(N)nc2N)cc(OC)c1OC,11,-3,-1,98*,6,100*
COc1cc(C(C)=O)ccc1OCc1cc(C(=O)N(C)CCC2CCCCO2)no1 (centres undefined),58*,0,-1,3,2,-1
CC(C)Cc1nc(N2CCCCC2)c(C#N)c2c1CCC2,21,-3,-2,2,4,86*
O=S(=O)(c1ccc2c(c1)C(=NO)c1cc(S(=O)(=O)N3CCCCC3)ccc1-2)N1CCCCC1,-8,-5,2,3,95*,-9
Cc1cccc2cc(C(c3nnnn3Cc3ccccc3)N3CCN(C)CC3)c(=O)[nH]c12 (centres undefined),8,0,/,3,3,-4
O=C1NC(=Nc2ccccc2)SC1=Cc1cccn1-c1ccccc1,/,/,/,-8,/,-21
COC(=O)C1=C(c2ccc3ccccc3c2)CC2CCC1N2C(=O)NCCO (centres undefined),/,/,/,6,/,-4
COC(=O)C1=C(c2ccc(C(C)=O)cc2)CC2CCC1N2C(=O)N1CCOCC1 (centres undefined),/,/,/,2,/,-5
CNc1cc(Cl)c2nonc2c1[N+](=O)[O-],17,-6,24,94*,-12,98*
CC(C)[C@]12O[C@H]1[C@@H]1O[C@]13[C@]1(O[C@H]1C[C@H]1C4=C(CC[C@@]13C)C(=O)OC4)[C@@H]2O,12,0,/,/,68*,/
COc1ccc2cc3cc(C(=O)NCCCN4CCOCC4)oc3nc2c1,21,1,-26,-2,0,-5
COc1ccccc1-c1nnc2sc(-c3ccc(N(C)C)cc3)nn12,49,3,9,7,53*,-13
Cc1cc(C)cc(NC(=S)Nc2ccc(Cl)c(Cl)c2)c1,23,7,6,100*,-5,101*
CCOc1ccc2c(c1)c(N=O)c(O)n2C,-2,1,-14,4,9,90*
COc1cccc(-c2coc3c(C)c4oc(=O)c(CCC(=O)O)c(C)c4cc23)c1,/,-1,-1,100*,-9,100*
SMILES,DUSP3 inh,SARS 3CLpro inh,PrPC surface inh,Sa RN4220 lethal,BJeLR viability,ugtP null kill
Clc1ccc(CN=C2Nc3ccccc3CS2)cc1,-2,7,0,19,7,52
CO[C@H]1/C=C/O[C@@]2(C)Oc3c(C)c(O)c4c(O)c(c(C=NN5CCN(C)CC5)c(O)c4c3C2=O)NC(=O)/C(C)=C\C=C\[C@H](C)[C@H](O)[C@@H](C)[C@@H](O)[C@@H](C)[C@H](OC(C)=O)[C@@H]1C,/,/,-16,/,/,/
O=C(Nc1cccc(C(F)(F)F)c1)c1cccnc1N1CCN(c2ccccc2)CC1,24,4,2,-10,-3,92*
O=C(NCCCSc1ccccc1)c1cc(Br)ccc1O,5,2,1,83*,-6,81
Cn1c(=O)c2c(nc3n2CC(CO)O3)n(C)c1=O (centres undefined),59*,-3,5,4,12,7
O=c1c2c(-c3ccccc3)csc2nc2c3ccccc3c(NCCN3CCOCC3)nn12,22,-4,-10,91*,0,60
C[n+]1ccc(C=NNc2nc(Cl)c(C#N)c(Cl)c2Cl)cc1,/,/,/,1,/,8
CCN(CC)c1ccc(C=NNc2nc3ccccc3[nH]2)c(O)c1,/,/,/,33,/,27
FC(F)(F)c1cc(CCN2CCNCC2Cc2ccccc2)cc(C(F)(F)F)c1 (centres undefined),/,/,/,-9,/,-5
CCSc1nsc(NC(=O)Nc2cccc(F)c2)n1,11,-1,40*,/,15,/
CCCc1nnc(NC(=O)c2c(O)c3cccc4c3n(c2=O)CC4)s1,-1,/,/,101*,-3,100*
CCOC(=O)CC1c2cc(F)ccc2S(=O)(=O)N1c1cccc(OC)c1 (centres undefined),/,/,/,4,/,-1
CC1Oc2cc3c(-c4c(O)cc(O)c5c(O)c6c(cc45)OC(C)C(C)C6=O)c(O)cc(O)c3c(O)c2C(=O)C1C (centres undefined),13,1,/,98*,0,98*
Cc1[nH]n(-c2ccccc2)c(=O)c1N=Nc1c(Cl)cccc1Cl,59*,2,/,6,-1,6
COC(=O)c1cccc(C23CC4(C2)C(CN(Cc2cccnc2)C4c2ccccc2)C3c2ccc(C(F)(F)F)cc2)c1 (centres undefined),/,/,/,1,/,-13
O=C(CCl)N(c1ccccc1)c1c[nH]c2ccccc12,17,-5,-2,91,-11,90*
C[C@]12CCC3c4ccc(O)cc4C(=O)CC3C1CCC2O (some centres undefined),/,/,/,7,/,-1
CCOC(=O)C1C2COc3ccc(C)cc3C2N2C(=O)c3cc(F)ccc3NC(=O)[C@@]12C (some centres undefined),/,/,/,6,/,7
C#Cc1ccc(C2C=C(C(=O)N3CCN(Cc4ccccc4)CC3)OC(OCC)C2CCCO)cc1 (centres undefined),/,/,/,7,/,4
COCCNC(=O)c1noc2c1CCc1cc(OC)ccc1-2,-10,4,1,0,-7,2
